Source: PubChem BioAssay AID1159580 (chemical genetic matrix, 2015)
Screen size: about 5,500 compounds; about 2,000 (36%) were called active. Inconclusive results (about 18%) are left out. Cut-off read from the data, not from the text of the source: active = normalized growth mostly below about 0.91 (no sharp cut-off); inconclusive = no clear call, values can overlap the other calls; inactive = mostly above about 0.92. The list shows a part of the results.

Assay: chemical genetic growth profiling, strain panel (AID 1159580);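 note: tested at 20 µM; growth read once vehicle control cultures reached saturation at 30 °C; 1 = growth at the plate median or of vehicle wells; lower values mean less growth of the strain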
Conditions: growth OD
[1] = S. cerevisiae deletion strains, locus YAL040C, strain CLN3, active compounds read low
[2] = S. cerevisiae deletion strains, locus YCL061C, strain MRC1 (second series), active compounds read low
[3] = S. cerevisiae deletion strains, locus YER002W, strain NOP16, active compounds read low
[4] = S. cerevisiae deletion strains, locus YMR263W, strain SAP30, active compounds read low
[5] = S. cerevisiae deletion strains, locus YNL153C, strain GIM3, active compounds read low
[6] = S. cerevisiae deletion strains, locus YNL175C, strain NOP13, active compounds read low
[7] = S. cerevisiae deletion strains, locus YNL197C, strain WHI3, active compounds read low
[8] = S. cerevisiae deletion strains, locus YNL224C, strain SQS1, active compounds read low
[9] = S. cerevisiae deletion strains, locus YNL322C, strain KRE1, active compounds read low
[10] = S. cerevisiae deletion strains, locus YOR083W, strain WHI5 (second series), active compounds read low
[11] = S. cerevisiae deletion strains, locus YDR150W, strain NUM1, active compounds read low
[12] = S. cerevisiae deletion strains, locus YGR078C, strain PAC10, active compounds read low
[13] = S. cerevisiae deletion strains, locus YJR075W, strain HOC1, active compounds read low
[14] = S. cerevisiae deletion strains, locus YPL241C, strain CIN2, active compounds read low
[15] = S. cerevisiae deletion strains, locus YAL013W, strain DEP1, active compounds read low
[16] = S. cerevisiae deletion strains, locus YBR229C, strain ROT2, active compounds read low
[17] = S. cerevisiae deletion strains, locus YDL101C, strain DUN1, active compounds read low
[18] = S. cerevisiae deletion strains, locus YEL061C, strain CIN8, active compounds read low
[19] = S. cerevisiae deletion strains, locus YHR030C, strain SLT2, active compounds read low
[20] = S. cerevisiae deletion strains, locus YHR087W, strain rtc3, active compounds read low
[21] = S. cerevisiae deletion strains, locus YJL187C, strain SWE1, active compounds read low
[22] = S. cerevisiae deletion strains, locus YJR043C, strain POL32, active compounds read low
[23] = S. cerevisiae deletion strains, locus YKL190W, strain CNB1, active compounds read low
[24] = S. cerevisiae deletion strains, locus YLR039C, strain RIC1, active compounds read low
[25] = S. cerevisiae deletion strains, locus YLR058C, strain SHM2 (second series), active compounds read low
[26] = S. cerevisiae deletion strains, locus YLR085C, strain ARP6, active compounds read low
[27] = S. cerevisiae deletion strains, locus YLR262C, strain YPT6, active compounds read low
[28] = S. cerevisiae deletion strains, locus YML094W, strain GIM5, active compounds read low
[29] = S. cerevisiae deletion strains, locus YMR219W, strain ESC1, active compounds read low
[30] = S. cerevisiae deletion strains, locus YNL298W, strain CLA4 (second series), active compounds read low
[31] = S. cerevisiae deletion strains, locus YNR030W, strain Alg12, active compounds read low
[32] = S. cerevisiae deletion strains, locus YPL055C, strain LGE1, active compounds read low
[33] = S. cerevisiae deletion strains, locus YPR135W, strain CTF4, active compounds read low

Measured: normalized growth

Cc1[nH]c2ccc(O)cc2c1CCN
inactive: [1] 1 | [2] 1.01 | S. cerevisiae deletion strains, locus YDR363W, strain ESC2, active compounds read low 1.05 | [3] 1 | [4] 1.01 | [5] 1.03 | [6] 1.01 | [7] 0.987 | [8] 0.996 | [9] 1.02 | [10] 0.999

CCc1cccc(N(C)C(N)=Nc2cccc3ccccc23)c1
inactive: [1] 0.98 | [2] 0.989 | [11] 0.998 | [3] 1.03 | [12] 0.97 | [13] 0.983 | [6] 1.03 | [7] 1 | [8] 0.993 | [10] 0.931 | [14] 0.989

O=C(O)CCCNCc1cccc2ccccc12
inactive: [15] 1.01 | [16] 1.01 | [17] 0.998 | [11] 0.984 | [18] 1.01 | [12] 1.01 | S. cerevisiae deletion strains, locus YGR229C, strain SMI1, active compounds read low 1 | [19] 1.02 | [20] 1.01 | [21] 1 | [22] 1.01 | [13] 0.974 | [23] 1 | [24] 1 | [25] 1 | [26] 1.01 | [27] 0.999 | [28] 1.07 | [29] 0.992 | [4] 1 | [5] 0.992 | [30] 1 | [9] 1.01 | [31] 1 | [32] 1.03 | [14] 1.06 | [33] 1.05

N/C(Cc1cccc2ccccc12)=N/O
inactive: [15] 1 | [16] 1.02 | [17] 1.01 | [11] 0.986 | [18] 1.02 | [12] 1.01 | [19] 1.02 | [20] 1.02 | [21] 1.02 | [22] 1.02 | [13] 1.05 | [23] 1.02 | [24] 1.06 | [25] 1.01 | [26] 1.14 | [27] 1.02 | [28] 1.01 | [29] 1.03 | [4] 1.04 | S. cerevisiae deletion strains, locus YMR307W, strain GAS1, active compounds read low 1.17 | [5] 0.997 | [30] 1.02 | [9] 1 | [31] 1 | S. cerevisiae deletion strains, locus YOL006C, strain TOP1, active compounds read low 1.05 | [32] 0.897 | [33] 0.945 | S. cerevisiae strains, strain wild type, active compounds read low 1.02
active: [14] 1.22 [resistant]
